Many of the other results were omitted from the sample, so hits are more common in it than they were.
Dicer inh = human Dicer pre-microRNA cleavage inhibition; Q9UPY3; cat-ELCCA pre-miR-21 Dicer processing, chemiluminescence; stronger effect = higher value; z-score at 25 µM; actives 6% (n = 47,000); AID 1347074; in the data active means z-score above about 3, passing the limit was not always enough;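 further: plate controls were vehicle for no effect and no enzyme for full effect; higher signal means more uncleaved substrate so more Dicer inhibition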
Starred values were filed as active, the others as inactive.

SMILES	Dicer inh
Cc1ccnc(SCn2c(=S)sc3ccccc32)n1	-3.74
C/C(=N\Nc1nc(-c2ccc(Cl)cc2)cs1)c1ccc(C)nc1	0.61
O=C(NCCN1CCN(Cc2ccccc2)CC1)Nc1ccc(OCc2ccccc2)cc1	-1.44
CCOC(=O)c1c(C)n(-c2ccccc2)c2c1cc(O)c1ccccc12	-1.86
CCOC(=O)CSc1nc(C(C)=O)ccc1C#N	1.6
Clc1ccc(/C=N/Nc2nc3c(Cl)cc(Cl)cc3s2)cc1	-0.37
O=C(c1ccc2c(c1)CCO2)N1CCN(C(=O)c2ccc3c(c2)CCO3)CC1	-0.49
C=CCOc1ccc(C2/C(=C(\O)c3ccc(OC)cc3)C(=O)C(=O)N2c2nnc(C)s2)cc1 (stereo not given)	1.24
Cc1n[nH]c(=O)c2noc(/C=C/c3ccc(Cl)c(Cl)c3)c12	-1.03
CSC(N)=Nc1ccccc1	1.58
O=C(O)CCC(=O)c1ccc2c(c1)NC(=O)CO2	-0.6
COc1ccc(CNCc2cc(OC)ccc2OC)cc1	1.32
COc1cc(C2C3=C(CCCC3=O)Nc3nc(SCc4ccccc4F)[nH]c(=O)c32)ccc1O (stereo not given)	-0.03
O=C1CCCC2=C1C(c1cccc(OCc3ccccc3)c1)n1ncnc1N2 (stereo not given)	0.61
CC1CCN(C(=O)CN2C(=O)C(=O)c3ccccc32)CC1	1.49
Cc1nc2ccccc2n1CCN1CCOCC1	-0.46
COc1cccc2c1OC(c1cccc(OC)c1OC)N1N=C(c3ccccc3O)CC21 (stereo not given)	2.13
CCOC(=O)C(=O)Nc1nc2ccc(S(C)(=O)=O)cc2s1	5.83*
COC(=O)c1ccc(C2C(C(=O)OC3CCCCC3)=C(C)NC3=C2C(=O)CCC3)cc1 (stereo not given)	0
COC(=O)c1sccc1Oc1ccc(Cl)cc1N1C(=O)CCC1=O	1.48
Cc1nnc(Nc2cccc(Cl)c2C)s1	3.43*
CC1CC(C(=O)O)C(C(=O)O)CC1C (stereo not given)	0.23
Cc1ccc2oc(-c3ccc(N)cc3)nc2c1	2.88
CC(C(=O)NNS(=O)(=O)c1cccc(C(F)(F)F)c1)n1nnc(-c2cc(C(F)(F)F)cc(C(F)(F)F)c2)n1 (stereo not given)	2.91
O=C1CC(N2CCN(c3ccccn3)CC2)C(=O)N1c1ccc(F)cc1 (stereo not given)	0.49
SMILES	Dicer inh
CC(C)CNC(=O)N1c2ccccc2Sc2ccccc21	0.58
COc1ccc(C2C3=C(CC(c4ccco4)CC3=O)Nc3nc4ccccc4n32)cc1 (stereo not given)	3.13*
CCOC(=O)c1sc2c(c1OC(=O)c1ccco1)c(=O)n(-c1ccccc1)c(=S)n2-c1ccccc1	-0.12
O=C(O)c1ccc2nc(-c3ccccc3)c(-c3ccccc3)nc2c1	0.57
O=C(c1cccs1)N1CCc2ccccc2C1	3.66*
CCOC(=O)c1c(C)n(-c2ccccc2)c2ccc(OC(=O)c3cccs3)cc12	1.44
CC(C)(C)CC(C)(C)NC(=O)C(Sc1ccccc1N)c1ccccc1 (stereo not given)	-0.37
O=C(CSC1=NCCS1)NC1Cc2ccccc2C1	0.6
COc1ccccc1C1C(C#N)=C2N=C(N)c3ccccc3N2C2=C1C(=O)CC(C)(C)C2 (stereo not given)	4.95*
CN1C(=O)COc2ccc(C(=O)c3cc4ccccc4o3)cc21	24.8
Cn1cc(C(=O)O/N=C/c2c(Cl)cccc2Cl)c(C(F)(F)F)n1	0.43
CCOC(=O)c1sc(=S)n(C)c1C	2.89
CCCOC(=O)c1ccc2c(c1)C(=O)NC2=O	-1.39
CCOc1ccc(-c2nc3cc(N)ccc3o2)cc1	1.51
N=C(N)c1cc(Cl)cc(Cl)c1	-0.57
CC(C)n1cc(-c2nc(-c3ccc(Cl)cc3)cs2)c(=O)n(Cc2ccccc2)c1=O	-0.66
CCSCCOC(=O)C1=C(C)NC2=C(C(=O)CC(c3cccs3)C2)C1c1ccc(F)cc1 (stereo not given)	0.18
Oc1ccccc1/C=C/c1nc(-c2ccccc2O)n(-c2ccccc2)n1	10.5*
O=C(Oc1cccc2cccnc12)c1ccccc1	-0.08
COc1ccc(C2Nc3c(C)cc(C)cc3-c3cc(C)nn32)cc1OC (stereo not given)	1
O=c1[nH]c(CN2CCCCC2)nc2c1oc1ccccc12	-0.24
C=CCN1C(=O)C(O)(CC(=O)c2cccc(OC)c2)c2cc(Br)ccc21 (stereo not given)	0.08
Cc1nc(-c2cccc(NS(=O)(=O)c3ccc4ccccc4c3)c2)cs1	4.53*
O=C(CSc1nc2ccccc2nc1N1CCCCC1)N1CCN(c2ccccc2)CC1	4.92*
COCCCN1CN=C(NS(=O)(=O)c2ccc(C)cc2)NC1	-2.55
SMILES	Dicer inh
C=CCN1C(=O)C(O)(CC(=O)c2cc(OC)ccc2OC)c2cc(Br)ccc21 (stereo not given)	3.54*
O=S(=O)(c1ccc(OC(F)(F)F)cc1)N1CCN(S(=O)(=O)c2cc(Cl)cc(Cl)c2)CC1	1.02
Cc1cc(=O)oc2cc(OS(=O)(=O)c3cc(Cl)c(Cl)cc3Cl)c(Cl)cc12	2.94
CCOc1ccc(Oc2nc(NCC(C)C)nc(N3CCOCC3)n2)nn1	5.85*
CN(C)/C=N/C(=S)NC1CC2C=CC1C2 (stereo not given)	0.98
COCCCN1C(=O)C(=O)/C(=C(\O)c2ccc(C)c(F)c2)C12C(=O)N(C)c1ccccc12 (stereo not given)	45.5
O=C(Nc1cccnc1)C1CC(c2cccc(Br)c2)=NO1 (stereo not given)	11.5
Cn1c(-c2ccc(-c3nc4ccccc4[nH]3)cc2)nc2cc(N)ccc21	4.67*
O=C(O)CSc1nnc2c3ccccc3n(Cc3ccccc3)c2n1	1.22
O=C1CC(c2ccccc2)CC2=C1C(c1ccc(O)cc1)Nc1ccccc1N2 (stereo not given)	0.27
CCC/C(O)=C(/C=N/c1ccc(C(=O)OC)o1)C(=O)OCC	-0.82
O=C1c2ccccc2C(=O)N1c1ccc([N+](=O)[O-])cc1	-1.12
COC(=O)/C=C1\SC(Cc2ccc(Cl)cc2)=NC1=O	-0.21
COc1ccc(C2CC(=O)C3=C(C2)NC(C)=C(C(=O)OC2CCCC2)C3c2ccc(OC)cc2)cc1 (stereo not given)	-0.2
Cc1ccc(CC2CC(=O)N(c3ccc(C(=O)O)cc3)C2=O)cc1 (stereo not given)	2.34
Cc1cc(C(=O)N/N=C/c2ccc([N+](=O)[O-])s2)nn1-c1c(Cl)cc(Cl)cc1Cl	0.12
O=C(O)CCC(=O)c1ccc(Cl)cc1	-0.17
CC(C)c1ccc2c(c1)CCC1C(C)(CNC(=O)NC(C)(C)C)CCCC21C (stereo not given)	1
CCOC(=O)c1sc(SC)c(C(C)O)c1C (stereo not given)	3.94*
O=c1c(N=Nc2n[nH]c3nnc(-c4ccccc4)c(-c4ccccc4)c23)c(O)nc2ccccn12	0.39
Cn1nc(-c2ccc(S(=O)(=O)N3CCN(CCc4ccccc4)CC3)s2)cc1C(F)(F)F	-0.7
Cc1nc(-c2ccc(NS(=O)(=O)c3ccc(Cl)cc3)cc2)cs1	5.93*
Nc1ccc2nc(-c3ccccc3)[nH]c2c1	-3.41
CN=C(Nc1cc(C)c(C)cc1C)SC	-0.54
O=C(O)C(c1ccccc1)C1CCCC1 (stereo not given)	-1.69
O=C1CCCc2[nH]c(=O)cc(C(F)(F)F)c21	0.87
CN(CCOC(=O)c1cccs1)C(C)(C)C	0.76
FC(F)(F)c1ccc(SCc2ccc(Cl)cc2)nc1	-0.99
